High-throughput results as filed in PubChem.
bovine MsrA act – activators of bovine methionine sulfoxide reductase A; AID 602163; activation, % at 10.6 µM; 0.3% of 360,000 active; purified bovine MsrA, absorbance read-out; in the data active means activation above about 7.5%;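 further: 0% = vehicle and 100% = reference activator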
MsrA inhibitor – inhibits bovine methionine sulfoxide reductase A; inhibition, % at 15.5 µM; AID 651718; purified bovine MsrA, absorbance read-out; 0.75% of 360,000 active; in the data active means inhibition above about 4.5%;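 further: 0% = vehicle wells with enzyme and 100% = reference inhibitor wells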
NPR2 activator – GC-B (human) receptor activation; activation, % at 10 µM; P20594; 0.11% of 370,000 active; HEK293-GC-B cells, CNP EC30, cGMP TR-FRET; 0% at EC30 CNP, 100% saturating CNP;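 active means activation at 10 µM reaching about 35% in either raw or pattern-adjusted values, limit read from the data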
NPR1 activator – GC-A (human) enzyme activation | AID 1671463 | HEK293 GC-A cells, cGMP TR-FRET, EC30 ANP; 0% at EC30 ANP, 100% saturating ANP | 0.14% of 370,000 active | activation, % at 10 µM | P16066; in the data active means activation above about 40%
Target sequence (P16066 whole entry, looked up): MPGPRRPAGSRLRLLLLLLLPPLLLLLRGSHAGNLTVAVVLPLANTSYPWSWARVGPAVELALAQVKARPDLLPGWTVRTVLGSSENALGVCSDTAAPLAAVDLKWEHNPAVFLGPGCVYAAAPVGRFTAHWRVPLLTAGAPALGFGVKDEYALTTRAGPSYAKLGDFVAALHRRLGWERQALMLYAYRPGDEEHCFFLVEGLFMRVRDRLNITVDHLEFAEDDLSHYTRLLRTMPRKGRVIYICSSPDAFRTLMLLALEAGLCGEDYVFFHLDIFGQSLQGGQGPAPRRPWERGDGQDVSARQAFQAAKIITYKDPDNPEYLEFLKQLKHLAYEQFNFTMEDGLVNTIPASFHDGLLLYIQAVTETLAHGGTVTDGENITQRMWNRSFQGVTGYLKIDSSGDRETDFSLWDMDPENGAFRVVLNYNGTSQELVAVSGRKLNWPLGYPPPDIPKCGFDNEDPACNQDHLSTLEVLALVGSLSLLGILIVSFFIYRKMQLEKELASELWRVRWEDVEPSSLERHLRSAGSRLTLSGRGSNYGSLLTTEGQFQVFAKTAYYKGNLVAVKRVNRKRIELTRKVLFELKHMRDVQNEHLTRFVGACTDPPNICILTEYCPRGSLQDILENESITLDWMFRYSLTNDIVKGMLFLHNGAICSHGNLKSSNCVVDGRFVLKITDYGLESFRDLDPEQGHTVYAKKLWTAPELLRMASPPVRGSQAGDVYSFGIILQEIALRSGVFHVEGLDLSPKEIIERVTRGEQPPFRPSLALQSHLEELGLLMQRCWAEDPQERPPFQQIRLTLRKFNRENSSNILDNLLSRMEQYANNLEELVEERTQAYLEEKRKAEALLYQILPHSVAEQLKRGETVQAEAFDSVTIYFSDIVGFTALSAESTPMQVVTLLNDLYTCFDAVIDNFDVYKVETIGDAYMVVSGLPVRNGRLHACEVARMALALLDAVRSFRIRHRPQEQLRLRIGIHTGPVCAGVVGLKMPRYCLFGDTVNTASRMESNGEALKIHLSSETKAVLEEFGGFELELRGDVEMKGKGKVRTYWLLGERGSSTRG
MsrA act confirm – confirmation of bovine methionine sulfoxide reductase A activators; purified bovine MsrA, absorbance read-out; 12% of 1,000 active; activation, % at 10.6 µM; shares compounds with bovine MsrA act; in the data active means activation above about 4%;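 further: enzyme coupled to thioredoxin and thioredoxin reductase with NADPH; 0% = vehicle wells and 100% = reference activator wells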
Starred values were filed as active, the others as inactive; x = not tested or not shown; ! = not active in a repeat. Compounds with a hit are over-represented: about 1.2% of the library has one in this group of screens.

SMILES	bovine MsrA act	MsrA inhibitor	NPR2 activator	NPR1 activator	MsrA act confirm
N/C(=N\C(=S)Nc1ccc2c(c1)OCO2)c1ccccc1	-3	1	1	-2	x
CN(C)CC1CCC/C(=C\c2ccc(OC(=O)c3ccc(Cl)cc3)cc2)C1=O (configuration not stated)	-1	0	4	40*	x
C[C@H]1[C@@H](OC(=O)Nc2cccc(Cl)c2)CC[C@@]23CCCN2C(=O)CCC[C@@H]13	x	x	0	-5	x
CC1CCCN(C2=C(NS(=O)(=O)c3ccc(Br)cc3)C(=O)c3ccccc3C2=O)C1 (configuration not stated)	8.9*	2	1	1	1
O=C(CSc1nnc(-c2ccc(Cl)cc2)n1Cc1ccco1)Nc1cccc2ccccc12	x	x	6	1	x
C[C@@H](O[Si](c1ccccc1)(c1ccccc1)C(C)(C)C)[C@@H]1NC(=O)[C@@H]2C[C@]3(Br)c4ccccc4N(S(=O)(=O)c4ccccc4)[C@@H]3N2C1=O	x	x	1	-5	x
CCn1c(SCC(=O)NN=Cc2c[nH]c3ccccc23)nc2ccccc21	x	x	-1	-9	x
COc1ccc(C(=O)N/C(=C\c2cn(S(=O)(=O)N(C)C)c3ccccc23)C(=O)NCCN2CCOCC2)cc1	18*	4.6*	2	3	-1
COc1ccc(/C=N/NC(=O)c2cc(OC)c(OC)c(OC)c2)cc1CN1CCc2cc(OC)c(OC)cc2C1C (configuration not stated)	-1	1	6	1	x
C#CCNC(=O)C1=C[C@@H](c2ccc3c(c2)OCO3)C[C@@H](OCc2ccc(CO)cc2)O1	8.5*	0	5	-1	1
CCOC(=O)NC1(C(F)(F)F)C(=O)N(Cc2ccccc2)C2=C1C(=O)CC(C)(C)C2 (configuration not stated)	12*	1	1	-3	-1
COc1ccc(N2CCN(CCCNC(=O)Cn3c(=O)c4cccn4c4cccnc43)CC2)c(OC)c1	x	x	-12	-9	x
O=C(N[C@@H](Cc1cccnc1)C(=O)N1CCC[C@H]1C(=O)NCCc1ccccc1Cl)C1CC1	x	3	3	2	x
O=C(O)c1cc(-c2ccc(Cl)cc2)n[nH]1	9.2*	0	1	1	-2
CCCCCC#CCN1CCN(C23CC4CC(CC(C4)C2)C3)CC1	8.8*	x	x	x	3
O=C(Nc1ccccc1Cl)O[C@@H]1CC[C@@]23CCCN2C(=O)CCC[C@H]3C1	x	x	-7	0	x
Cc1ccc(-n2[nH]c(C)c(C=Nc3ccc4[nH]c(=O)[nH]c4c3)c2=O)cc1	7.8*	3	-4	-3	0
Cc1cccc(NC(=O)c2ccccc2NC(=O)c2ccccc2)n1	18*	1	-4	3	1
CCOc1ccccc1-c1cc(C(=O)N/N=C/c2ccc3c(c2)OCO3)c2ccccc2n1	-3	-1	16	13	x
O=C(CSc1ccccc1C(=O)O)NCc1ccccc1	8.1*	0	2	-1	-1
Nn1c(SCC(=O)NC2CCCCC2)nnc1-c1n[nH]c2c1CCC2	x	x	0	2	x
Cc1ccc(CN2CCCCC(NC(=O)Cc3cccs3)C2=O)cc1 (configuration not stated)	x	x	2	5	x
Cc1cccc(C)c1NC(=O)COC(=O)C1CC1	9.7*	0	-1	2	-1
COC(=O)C1=CC(=O)C=C(OC)[C@@]12Oc1cc(C)cc(OC)c1C2=O	x	x	34	79*	x
Cc1cc(C)cc(NC(=O)c2sc3nc(C)cc(C)c3c2N)c1	-4	0	-1	-32	x
SMILES	bovine MsrA act	MsrA inhibitor	NPR2 activator	NPR1 activator	MsrA act confirm
CC(=O)Nc1ccc(S(=O)(=O)NC2=C(N3CCN(Cc4ccccc4)CC3)C(=O)c3ccccc3C2=O)cc1	8.1*!	1	1	-3	1
O=C(/C=C/c1ccccc1)C1=C(O)C(=O)N(CCO)C1c1ccccc1[N+](=O)[O-] (configuration not stated)	-2	2	-3	-2	x
CCOC(=O)c1c(C)n(CCOc2ccccc2)c2ccc(O)cc12	-4	1	-1	56*	x
O=C(O)C1C2CC(C(Br)C2Br)C1C(=O)O (configuration not stated)	15*	0	0	4	-1
C[n+]1c(-c2ccccc2)cc2c(=Cc3ccccc3)c3ccccc3n21	19*	12*	-8	5	9.6*
O=C(/C=C/c1ccccc1Cl)OCC(=O)N1CCCC1	-3	0	-2	5	x
O=C(Nc1ccc2c(c1)OCCO2)c1cncc(Br)c1	9.2*	0	2	1	0
CCn1c(=O)cc(N2CCN(c3cccc(C(F)(F)F)c3)CC2)[nH]c1=O	x	x	-9	0	x
CN(C(=O)c1cccc(NC(=O)Cc2cccc(NC(=O)C3CCN(C(=O)c4ccccc4)CC3)c2)c1)C1CC1	8.7*	-1	-1	4	-1
Cc1cc(C)n(CCc2nc(-c3ccc(C(C)(C)C)cc3)cs2)n1	9.3*	0	-7	2	-4
OCc1ccccc1SSc1ccccc1CO	11*	1	16	14	6.4*
Cc1cc(C)nc(NC2=NCC(=O)N2c2ccccc2)n1	-6	2	2	1	x
Cc1[nH][nH]c(=O)c1N=Nc1ccccc1Cl	-3	4	-1	-1	x
CCc1ccc2c(c1)c1nc(C)sc1n2CC	26*	0	-8	-1	-4
COC(=O)CN1CCN(C(=O)c2csc(-c3ccccc3)n2)CC1	x	x	-1	4	x
CCOC(=O)CSc1nnc(-c2nnc(SCC(=O)OCC)n2CC)n1CC	7.7*	0	2	0	0
O=C1N=C(N2CCOCC2)S/C1=C\c1cccnc1	1	2	-1	-2	x
COc1ccc(-c2ccc3c(n2)CCCN3S(=O)(=O)c2ccc(C#N)cc2)cc1	x	0	5	-1	x
CCCN1CCN(c2ccc([N+](=O)[O-])cc2C#N)CC1	-2	3	3	4	x
CCOC(=O)/C=C(\C)Sc1cc(=O)oc2ccccc12	-4	0	x	x	x
O=C(CCCN=C1NS(=O)(=O)c2ccccc21)OCc1ccccc1	8.8*	-1	-9	0	-2
Cc1ccc(NC(=O)CCC(=O)NNC(=O)NC23CC4CC(CC(C4)C2)C3)cc1C	9.0*	1	-7	-6	0
S=C(Nc1cc(Cl)cc(Cl)c1)NC(c1ccccc1)c1ccccc1	x	x	1	2	x
CCOC(=O)N1CCN(C2=C(NS(=O)(=O)c3ccc(NC(C)=O)cc3)C(=O)c3ccccc3C2=O)CC1	-4	0	2	-2	x
CC1(C)CNC(=O)c2sc(N3CCCCC3)nc2C1	8.0*	0	2	6	-2
CS(=O)(=O)N1CCN(C(=O)c2ccc(Cl)s2)CC1	16*	-1	3	4	-1
COC(=O)c1ccc2c(C(C)c3ccccc3O)c[nH]c2c1 (configuration not stated)	x	x	-10	-8	x
Cc1ccc2nc(-c3ccc(NC(=O)CSCC(=O)O)cc3)sc2c1	-6	4	1	2	x
